# Screening results (PubChem)
# D1 antag: Antagonist of Human D 1 Dopamine Receptor: qHTS | D(1A) dopamine receptor (Homo sapiens), P21728 | HEK293 TREx D1 cells, calcium flux, dopamine EC80; stronger effect = lower value | activity change, negative = inhibition, % at 10 µM | actives 3.2% (n = 360,000) | AID 504652, 2011; in the data active = activity change below about -30%; also: % is scaled to controls: 0 for no effect and ±100 for the full control effect
# Target sequence (P21728 whole entry, looked up): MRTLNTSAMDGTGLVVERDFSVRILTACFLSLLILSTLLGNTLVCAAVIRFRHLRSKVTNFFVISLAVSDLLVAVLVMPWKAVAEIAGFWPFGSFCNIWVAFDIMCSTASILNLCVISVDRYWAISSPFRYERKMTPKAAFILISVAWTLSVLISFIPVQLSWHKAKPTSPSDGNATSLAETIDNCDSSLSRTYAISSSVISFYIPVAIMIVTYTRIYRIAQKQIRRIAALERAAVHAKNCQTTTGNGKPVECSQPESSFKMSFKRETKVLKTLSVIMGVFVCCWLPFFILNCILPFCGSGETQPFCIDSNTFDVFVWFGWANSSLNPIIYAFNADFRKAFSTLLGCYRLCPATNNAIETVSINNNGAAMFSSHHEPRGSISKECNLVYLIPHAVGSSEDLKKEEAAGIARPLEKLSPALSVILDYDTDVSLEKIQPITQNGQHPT
#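 Using tetracycline-induced force-coupled D1 Hek293 cells and a calcium dye, signals were followed for 180 s after compound, then for 180 s after EC80 dopamine, to detect inhibitors.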
# D3 antag: qHTS of D3 Dopamine Receptor Antagonist: qHTS | D(3) dopamine receptor (Homo sapiens), P35462 | AID 652054, 2013 | actives 2.5% (n = 360,000) | D3R cells, DiscoveRx beta-arrestin luminescence, antagonist mode; stronger effect = lower value | max response, negative = inhibition, %; in the data active = max response below about -50%; inconclusive = no clear call, values can overlap the other calls; also: % is scaled to controls: 0 for no effect and ±100 for the full control effect
#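 Cells expressing the human receptor were seeded at 1500 cells/well, incubated overnight at 37 degrees C in 5% CO2, then exposed to library compounds with dopamine controls for 90 minutes at 37 degrees C before luminescent detection.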
# D1 PAM: Potentiators of Human D1 Dopamine Receptor: qHTS. potentiation, % at 10 µM. AID 504651, 2011. actives 0.036% (n = 360,000). HEK293 TREx D1 cells, calcium flux, dopamine EC20 potentiation; in the data active = potentiation above about 30%; also: 0% is about no effect
# DRD3 agonist: qHTS of D3 Dopamine Receptor Agonist: qHTS | max activation, % | D3R DiscoveRx beta-arrestin cells, luminescence, 90 min | actives 0.58% (n = 410,000) | D(3) dopamine receptor (Homo sapiens), P35462; in the data active = max activation above about 30%; also: 0% is about no effect
#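 Cells at 1500/well, incubated overnight, then treated with pinned compounds (dopamine as control) for 90 min at 37 degrees C. DiscoveRx reagent added for 30 - 60 minutes at room temperature; luminescence read.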
# D1 agonist: Allosteric Agonists of the Human D1 Dopamine Receptor: qHTS | HEK293 T-REx D1 cells, calcium flux, agonist mode | D(1A) dopamine receptor (Homo sapiens), P21728 | actives 1% (n = 360,000) | activation, % at 2 µM; in the data active = activation above about 30%; also: 0% is about no effect
#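 Inducible HEK293 T-REx D1 cells, force-coupled to calcium signalling, were plated at 4000 cells/well with tetracycline and held overnight at 30 C. After no-wash calcium dye loading, compound-evoked calcium rise over 180 s flagged agonists.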
# * marks the source's active call; other numbers are inactive results; ? = inconclusive; . = no result shown. Compounds with a hit are over-represented: about 6.1% of the library has one in this group of screens.
SMILES,D1 antag,D3 antag,D1 PAM,DRD3 agonist,D1 agonist
CCOC(=O)C(=CNc1ccc(C)cc1C)C(=O)OCC,0,89,2,15,5
Fc1cccc(Cl)c1Cn1c(-c2cccs2)nc2ccccc21,7,.,1,3,2
Cc1ccc(C2(C)NC(=O)N(CC(=O)N3CCN(S(=O)(=O)c4ccc(Cl)s4)CC3)C2=O)cc1 (configuration not stated),11,1,1,0,23
O=C(C(=O)N1CCN(c2ccccc2F)CC1)c1c[nH]c2ccccc12,-83*,-2,-3,3,4
COc1ccc(C2(O)CCN(CC(=O)Nc3nccs3)CC2)c(OC)c1,-31*,-6,-20,-6,2
C#CCN(C[C@@H]1[C@@H](OC(=O)NC2CCCC2)[C@@H](OC(=O)NC2CCCC2)Cn2c(=O)ccc(=O)n21)S(=O)(=O)c1ccc(C)cc1,.,-64*,.,-13,.
Cc1coc(C)c1C(=O)CC1(O)C(=O)N(CCc2ccccc2)c2ccccc21 (configuration not stated),-7,-12,0,-2,2
CC(=O)c1cccc(NC(=S)N2CCC(Cc3ccccc3)CC2)c1,.,-7,-6,-9,1
CC[C@]12c3[nH]c4ccc(Cl)cc4c3CCN1C(=O)[C@@H](CC(=O)NCCCn1ccnc1)C[C@@H]2C(=O)N1CCN(C(=O)c2ccco2)CC1,.,6,.,49*,.
CCOC(=O)c1c(C)[nH]c(C)c1S(=O)(=O)NCC(=O)N(C)c1ccc(C)c(C)c1,-12,.,-2,-16,1
CC(C)OCCCn1c(=O)c2ccccc2n2c(-c3ccccc3)nnc12,-10,.,-1,-5,11
CC(C)(C)NC(=O)CN(Cc1ccco1)C(=O)CCC(=O)Nc1nccs1,-31*,-5,1,-4,1
CCOc1ccc(N2CC(C(=O)Nc3ccccn3)CC2=O)cc1 (configuration not stated),-36*,1,-9,-11,-1
Cc1nn(C(C)C(=O)NC2CCCCC2)c(=O)c2c1sc1ccccc12 (configuration not stated),-34*,.,-4,-2,9
Cc1oc(-c2cccc(Cl)c2)nc1CN1CCC(C(=O)NCCCN2CCN(c3cccc(Cl)c3)CC2)CC1,-39*,.,-1,-6,67*
Cc1ccc(NC(=O)c2cc([N+](=O)[O-])ccc2NCc2cccnc2)cc1,-36*,-4,-12,0,0
COc1ccc(Cl)cc1NC(=O)Cc1coc2c(C)c(C)ccc12,0,.,5,-2,6
CC(=O)NCCNC(=O)C1(C)Cc2c(-c3ccc(C(N)=O)cc3)ccnc2O1 (configuration not stated),.,22,.,4,.
C#CC(=O)N(c1cc(OC)ccc1OC)C(C(=O)NC1CCCC1)c1cccs1 (configuration not stated),10,-62*,0,-6,0
NC(=O)c1ccc(SCC(=O)OCC(=O)N2CCCC2=O)c([N+](=O)[O-])c1,-43*,-1,-1,-3,1
N#Cc1ccc2[nH]c(CO)c(-c3ccccc3)c2c1,-40*,24,-16,6,5
COC1=C(C)C(=O)C2=C(C1=O)C1C3CC4=C(C(=O)C(OC)=C(C)C4=O)C(CNC(=O)C(C)=O)N3C(C#N)C(C2)N1C (configuration not stated),.,-57*,.,-21,.
COc1cc(NC(=O)CCN2CCN(c3ccccc3F)CC2)cc(OC)c1,-42*,0,-11,21,3
COC(=O)CNC(=O)C1CCC(CNS(=O)(=O)c2cccc3nsnc23)CC1 (configuration not stated),-33*,6,2,-1,2
O=Nc1nc2ncccn2c1-c1ccccc1,.,-57*,.,-14,.
SMILES,D1 antag,D3 antag,D1 PAM,DRD3 agonist,D1 agonist
C=CC(C)(C)c1c(O)c(CC=C(C)C)c(O)c2c(=O)c3ccc(O)c(O)c3oc12,.,81,.,89*,.
CC(=O)c1ccc(NC(=O)C[n+]2ccccc2)cc1,-31*,1,-2,2,1
Cc1cc(C)cc(C(=O)Nc2c3c(nn2-c2ccccc2C)CS(=O)(=O)C3)c1,22,.,2,-8,-4
Clc1ccc2c(c1)CNc1c(ncnc1N1CCOCC1)O2,-43*,15,-9,8,3
CNC(=O)C1CCC(Cn2c(=O)c3sccc3n(CC(=O)Nc3ccc(C)c(F)c3)c2=O)CC1 (configuration not stated),-2,.,-4,-2,3
Cc1cc(C)cc(N(CC(=O)Nc2c(C)cc(C)cc2C)S(=O)(=O)c2c(C)nn(C)c2C)c1,7,.,3,78*,3
COC(=O)c1cc(-c2ccc(C)cc2)c2c(=O)n(C)c(=O)n(C)c2n1,-2,.,-2,5,2
Cc1cc(=O)n2nc(N3CCC(C(=O)Nc4ccc(Br)c(C)c4)CC3)sc2n1,9,.,-3,4,0
CC(=O)Oc1ccc(C(=O)Cc2ccccn2)c(O)c1,-12,17,-3,7,2
COc1ccc(NC(=O)c2cc3c(=O)n(Cc4cccnc4)ccc3nc2C)c(OC)c1,2,.,-2,6,0
COCCCNc1nc2c(c(=O)[nH]c(=O)n2C)n1CC(O)COc1ccc(Cl)cc1 (configuration not stated),1,.,3,5,-1
COCCNc1c(-c2ccc(O)cc2)nc2ccc(Cl)cn12,-41*,13,-10,5,0
COc1cccc(NC(=O)CSc2nc3ccc(NC(=O)c4ccco4)cc3s2)c1,-16,.,-2,7,22
CCOc1ccc(CC(=O)NCc2ccc3c(c2)CCN3C(C)=O)cc1OCC,0,.,0,-4,2
Cc1cc(C(=O)NCCCN2CCOCC2)n(-c2ccccc2)n1,0,0,1,1,0
O=C(c1cccc(Cl)c1)n1nc(-c2cccnc2)nc1NCc1ccccc1,2,.,-1,-10,-2
COCCn1c(CNC(=O)c2cc([N+](=O)[O-])ccc2Cl)nc2cccnc21,-1,.,-2,4,0
COc1ccc(Oc2ccc(C(F)(F)F)cc2NC(=O)c2ccc(C)cc2)cc1,-8,46,5,-9,31*
Cc1ccc2c(Cl)cc(Cl)c(O)c2n1,.,-110*,.,-18,.
CCSc1nc2ccccc2c(OCc2cc(C(=O)OC)ccc2OC)c1C(=O)OC,-62*,.,1,2,40*
COc1ccc2c(c1)c1c(c(=O)n(-c3cccc(Cl)c3)c(=O)n1CC(=O)N1CCCC1)n2C,-7,.,0,1,0
COc1ccc(OC)c(-c2oc3ccccc3c(=O)c2O)c1,-22,-19,-1,0,-1
CCCS(=O)(=O)c1nc(S(=O)(=O)c2ccc(Cl)cc2)c(N2CCC(O)CC2)s1,-16,2,52*,-13,3
